Experimental findings from PubChem BioAssay (NCATS) are described below.

Structures are written as SMILES. “And” between values parts separate entries of the source, which are not always exact repeats. Equal values may be shown once. Inconclusive results are not listed. Values without a mark were called inactive. Unless noted, calls follow the shape of the full dose curve.

Sequence of Bile acid receptor (Homo sapiens) (Q96RI1 whole entry, looked up): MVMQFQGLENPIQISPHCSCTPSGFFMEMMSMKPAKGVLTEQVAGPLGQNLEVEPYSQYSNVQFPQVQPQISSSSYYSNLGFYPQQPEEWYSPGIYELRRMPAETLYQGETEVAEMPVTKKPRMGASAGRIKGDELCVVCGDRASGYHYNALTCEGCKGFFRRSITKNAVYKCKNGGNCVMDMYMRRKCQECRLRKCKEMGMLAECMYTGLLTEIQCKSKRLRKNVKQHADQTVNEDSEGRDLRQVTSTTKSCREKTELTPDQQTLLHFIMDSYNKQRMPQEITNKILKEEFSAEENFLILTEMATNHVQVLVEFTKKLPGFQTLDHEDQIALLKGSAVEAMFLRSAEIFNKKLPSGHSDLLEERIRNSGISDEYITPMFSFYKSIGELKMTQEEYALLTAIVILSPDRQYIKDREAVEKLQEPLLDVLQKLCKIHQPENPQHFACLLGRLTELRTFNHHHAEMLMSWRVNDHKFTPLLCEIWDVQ

For the first assay, the target named is Androgen receptor (Homo sapiens) (UniProt P10275). As to the kind of experiment: qHTS assay for small molecule agonists of androgen receptor signaling (AID 588515; active = well fitted curve in the direction sought with a large enough effect in the signal ratio, with a control signal flat; the % refers to the signal ratio; also: % is scaled to controls: 0 for no effect and ±100 for the full control effect). The conditions noted are these: AR-UAS-bla HEK293, beta-lactamase ratio, agonist 16 h; stronger effect = higher value. Put shortly: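 EC50 and efficacy came from Hill fits of titrations (up to 92 uM) normalized to 30 nM R1881 as 100% and DMSO as 0%. Compound exposure was 16 h at 37 C on AR-UAS-bla HEK293 cells, with a 405/460/530 nm CCF4 fluorescence read.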
Sequence of Androgen receptor (Homo sapiens) (P10275 whole entry, looked up): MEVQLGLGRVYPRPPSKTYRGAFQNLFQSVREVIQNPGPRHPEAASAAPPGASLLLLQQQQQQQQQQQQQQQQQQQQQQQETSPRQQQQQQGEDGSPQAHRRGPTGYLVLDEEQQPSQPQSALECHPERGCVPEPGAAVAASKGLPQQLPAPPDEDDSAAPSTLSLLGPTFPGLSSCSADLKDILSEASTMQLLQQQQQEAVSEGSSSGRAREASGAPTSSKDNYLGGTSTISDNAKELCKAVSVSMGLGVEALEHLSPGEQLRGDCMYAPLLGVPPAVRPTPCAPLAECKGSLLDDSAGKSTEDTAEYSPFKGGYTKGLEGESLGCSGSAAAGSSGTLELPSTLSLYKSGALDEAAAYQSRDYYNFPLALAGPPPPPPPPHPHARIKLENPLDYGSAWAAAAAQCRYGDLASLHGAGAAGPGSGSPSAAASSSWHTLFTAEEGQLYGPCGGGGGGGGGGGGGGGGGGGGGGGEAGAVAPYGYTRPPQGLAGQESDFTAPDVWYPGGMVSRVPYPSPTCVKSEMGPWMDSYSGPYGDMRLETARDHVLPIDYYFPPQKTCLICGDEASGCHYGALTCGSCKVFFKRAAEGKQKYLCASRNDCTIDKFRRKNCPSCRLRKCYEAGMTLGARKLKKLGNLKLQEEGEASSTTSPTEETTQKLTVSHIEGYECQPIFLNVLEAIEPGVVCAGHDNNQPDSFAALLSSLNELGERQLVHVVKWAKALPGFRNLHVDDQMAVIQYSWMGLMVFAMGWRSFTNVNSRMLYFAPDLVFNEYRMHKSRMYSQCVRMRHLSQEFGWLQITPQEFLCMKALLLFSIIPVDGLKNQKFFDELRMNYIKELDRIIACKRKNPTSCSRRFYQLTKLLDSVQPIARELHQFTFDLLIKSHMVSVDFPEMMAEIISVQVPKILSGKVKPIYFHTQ
In general terms: qHTS replaces the single test concentration by a dilution series.
Take `COc1cc(OC)c(OC)cc1C=O`: the activation was -8.64%.
In the case of `COC(=O)C(c1ccccc1)C1CCCCN1` (stereo unspecified), the activation was 0.332%.
Take `CCOC(=O)CC(SP(=S)(OC)OC)C(=O)OCC` (stereo unspecified): the activation was 17.2% and 0.217% and -5.72%.
Take `CC(C)c1cccc(C(C)C)c1O`: the activation was -6.9%.

The target is the same in another assay. Nature of the assay: qHTS assay for small molecule antagonists of androgen receptor signaling (AID 588516; active = well fitted curve in the direction sought with a large enough effect in the signal ratio, with a control signal flat, not every such curve was filed as active; the % refers to the signal ratio; also: % is scaled to controls: 0 for no effect and ±100 for the full control effect). The conditions noted are these: AR-UAS-bla HEK293, beta-lactamase ratio, antagonist mode, 16 h; series mostly up to 76.8 µM; activity change, negative = inhibition: at the top concentration. The procedure, abridged:
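AR-UAS-bla-GripTite HEK 293 cells (2000/well, 5 h at 37 C) received compound titrations, then R1881 at 10 nM final; after 16 h at 37 C, CCF4 dye 2 h RT, beta-lactamase fluorescence read; IC50 from Hill fits.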
Regarding `COC(=O)C(c1ccccc1)C1CCCCN1` (stereo unspecified), the “activity change, negative = inhibition” value is 20.6%.
In the case of `CCOC(=O)CC(SP(=S)(OC)OC)C(=O)OCC` (stereo unspecified), the “activity change, negative = inhibition” value was -13%.
As to `CC(C)c1cccc(C(C)C)c1O`, the “activity change, negative = inhibition” value was 12.2%.

The next assay addresses Bile acid receptor (Homo sapiens) (UniProt Q96RI1). Nature of the assay: qHTS assay for small molecule agonists of farnesoid X receptor signaling (AID 588527).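 Also: 0% = vehicle basal and 100% = reference agonist.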 Conditions: HEK293T FXR-UAS-bla, beta-lactamase ratio, 16 h; stronger effect = higher value. Put shortly:
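FXR-UAS-bla HEK293T cells (10% dialyzed FBS) preincubated 5-7 h at 37 C, then compounds at up to 92 uM for 16 h at 37 C. CCF4 beta-lactamase read-out after 2 h RT. Normalized to chenodeoxycholic acid (100 uM) and DMSO; Hill fit gave EC50 and efficacy.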
Consider `C[C@]12CCC(=O)C=C1CC[C@@H]1[C@@H]2CC[C@]2(C)C(=O)CC[C@@H]12`, for which the activation was -2.26%.
Consider `CN1C[C@H](C(=O)N[C@]2(C)O[C@@]3(O)[C@@H]4CCCN4C(=O)[C@H](Cc4ccccc4)N3C2=O)C=C2c3cccc4[nH]cc(c34)C[C@H]21`, for which the activation is 2.53%.
Turning to `O=C1c2ccccc2C(=O)C1C(=O)C(c1ccccc1)c1ccccc1`, the activation is -2.98%.
In the case of `COC(=O)C(c1ccccc1)C1CCCCN1` (stereo unspecified), the activation was -2.4%.
For the compound `CC(=O)c1ccc(S(=O)(=O)NC(=O)NC2CCCCC2)cc1`, the activation was -2.29% and -1.81%.
For the compound `CCC(C)(C)c1ccc(O)cc1`, the activation is -0.511% and -0.445%.
Same read-out and setting: in the case of `COc1c2occc2cc2ccc(=O)oc12` it was 0.341% and 4.08%; in that of `S=P(N1CC1)(N1CC1)N1CC1`, 4.46%; in that of `O=C(c1ccccc1)c1ccccc1`, -1.37% and -0.544%.
